Test results from PubChem BioAssay AID1851 (National Center for Advancing Translational Sciences (NCATS), 2009).
In all, about 16,000 compounds went through this assay and about 5,700 (36%) were called active. Roughly 24% stayed inconclusive and do not appear here. Some of the results follow. Unmarked numbers belong to inactive results. Calls come from the whole dose curve; as a rule, active = well fitted curve in the direction sought with a large enough effect; inconclusive = small, poorly fitted or top-dose-only effect, or effect the other way; inactive = no such curve, though single readings can be large or run the other way.

Each compound was assayed against Cytochrome P450 1A2 (Homo sapiens) (UniProt P05177) (assay: Cytochrome panel assay with activity outcomes). Conditions: recombinant CYP, pro-luciferin dealkylation, luminescence, p450-cyp1a2; series mostly up to 57.1 µM; activity, negative = inhibition: at the top concentration.
Cytochrome P450 1A2 (Homo sapiens), sequence (P05177 whole entry, looked up): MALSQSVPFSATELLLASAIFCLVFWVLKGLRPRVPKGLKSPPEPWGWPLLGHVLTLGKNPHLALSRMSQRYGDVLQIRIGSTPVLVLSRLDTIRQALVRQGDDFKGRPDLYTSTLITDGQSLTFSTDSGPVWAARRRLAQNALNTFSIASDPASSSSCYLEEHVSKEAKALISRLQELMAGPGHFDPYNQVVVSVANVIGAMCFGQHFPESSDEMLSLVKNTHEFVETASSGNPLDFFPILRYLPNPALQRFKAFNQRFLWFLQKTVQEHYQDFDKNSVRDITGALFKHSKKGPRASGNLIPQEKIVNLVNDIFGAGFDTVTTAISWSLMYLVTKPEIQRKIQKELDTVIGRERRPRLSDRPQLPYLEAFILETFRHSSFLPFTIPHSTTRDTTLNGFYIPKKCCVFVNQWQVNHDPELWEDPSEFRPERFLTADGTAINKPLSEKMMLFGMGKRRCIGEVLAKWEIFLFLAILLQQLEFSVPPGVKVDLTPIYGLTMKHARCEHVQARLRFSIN
% is set by controls: 0 for no effect and ±100 for the full control effect.

Row | SMILES | activity, negative = inhibition | AC50
1 | O=c1c(-c2cccs2)nc2cnc(Oc3ccccc3)nc2n1C1CC1 | – | 2510 nM (active)
2 | CC(Sc1nc(NCc2ccccc2)nc(N(C)C)n1)C(=O)Nc1ccccc1 (centres undefined) | -24.4% | –
3 | CC(Sc1nc(-c2ccccc2)cc(C(F)(F)F)n1)C(=O)N1CCCCC1 (centres undefined) | – | 8910 nM (active)
4 | O=C(NCCCN1CCOCC1)C1COc2ccccc2O1 (centres undefined) | 5.54% | –
5 | O=c1cc(N2CCCCC2)c(-c2ccccc2)nn1Cc1ccccc1Cl | – | 1260 nM (active)
6 | CN(C)c1ncc2ncc(=O)n(Cc3cccs3)c2n1 | – | 1580 nM (active)
7 | Cn1c(C(=O)N2COCC2(C)C)cc2c(=O)n3ccccc3nc21 | – | 6310 nM (active)
8 | O=C1C2CCC(C(O)C2)N1Cc1ccccc1 (centres undefined) | 13.7% | –
9 | COc1cc(/C=N/NC(=O)c2cccnc2)ccc1OC(=O)c1ccc2c(c1)OCO2 | -25.7% | –
10 | O=c1c(-c2cc(F)cc(F)c2)nc2cnc(N3CCNCC3)nc2n1C1CC1 | – | 3160 nM (active)
11 | O=C(c1ccccc1)c1ccc2nc(-c3ccc(NC(=O)c4ccccc4Br)cc3)[nH]c2c1 | – | 8910 nM (active)
12 | Cc1cc(N)n2ncc(-c3ccc(Cl)cc3)c2n1 | – | 1260 nM (active)
13 | C=C(Br)CN(C)CC(=C)Br | -4.98% [at 11.4 µM] | –
14 | COn1c(SCc2cccc(Cl)c2)nc2ccccc2c1=O | – | 1260 nM (active)
15 | Cc1cc(C)c2c(N)c3ccccc3nc2n1 | – | 2240 nM (active)
16 | CNc1nc(-c2cccc(NS(C)(=O)=O)c2)nc2ccccc12 | – | 398 nM (active)
17 | Cc1ccc(C)c(Cn2c(C(=O)OC(C)C)cc3c2ccn3C)c1 | – | 12600 nM (active)
18 | Cc1cc(N2CCN(C)CC2)n2nc(-c3ccc(Cl)cc3)nc2n1 | -14.3% [at 11.4 µM] | –
19 | CCC(=O)N(C)/C=C1\Sc2ccccc2C1=O | – | 3160 nM (active)
20 | COc1ccccc1CN1CC[C@@]2(CCCN(C(=O)c3c(C)noc3C)C2)C1 | 12.4% | –
21 | COc1ccc(NC(=O)Cn2cccc2)c(OC)c1 | – | 5010 nM (active)
22 | COc1ccccc1Nc1nc(-c2sc(NC(=O)c3ccc([N+](=O)[O-])cc3)nc2C)cs1 | -20.4% | –
23 | COc1ccc(NS(=O)(=O)c2ccc(I)cc2)cc1N1CCN(C)CC1 | 5.42% | –
24 | COc1ccc2[nH]cc(CCNc3cc(-c4ccccc4C(F)(F)F)ncn3)c2c1 | – | 10000 nM (active)

Row | SMILES | activity, negative = inhibition | AC50
25 | CCCCCCCCC[n+]1cccc2c3ccccc3ccc21 | – | 15800 nM (active)
26 | CC(C)NC(=O)N1CC[C@@]2(CCCN(C(=O)c3cc(C(F)(F)F)cc(C(F)(F)F)c3)C2)C1 | 8.13% | –
27 | CC[C@H](C)C(=O)O[C@@H]1C[C@H](C)C=C2C=C[C@H](C)[C@@H](CC[C@H]3C[C@@H](O)CC(=O)O3)[C@H]21 | -9.48% [at 25.6 µM] | –
28 | CC(C)(C)N1C(=O)[C@H]2[C@H]3[C@H](O)[C@H](O)C/C(=N/NC(=O)OCc4ccccc4)[C@@H]3CC[C@@H]2C1=O | -5.49% [at 11.4 µM] | –
29 | N=c1nc(N2CCCCC2)cc(N)n1O | -2.65% [at 25.6 µM] | –
30 | COc1ccc2[nH]cc(CCNc3cc(-c4ccccc4C)ncn3)c2c1 | – | 1000 nM (active)
31 | COc1ccccc1CCn1c(=O)c(-c2ccc(F)c(F)c2)nc2cncnc21 | – | 2000 nM (active)
32 | O=C(c1cc(C(F)(F)F)cc(C(F)(F)F)c1)N1CCC2(CC1)CN(c1ccccn1)C2 | -5.11% | –
33 | CNc1ncnc2ccc(-c3ccccc3C#N)cc12 | – | 1000 nM (active)
34 | CN(Cc1cnc2nc(N)nc(N)c2n1)c1ccc(C(=O)N[C@@H](CCC(=O)O)C(=O)O)cc1 | -17.7% | –
35 | CCN(CC)CCNc1ccc(CO)c2sc3ccccc3c(=O)c12 | – | 126 nM (active)
36 | COc1cc2nc(N(C)CCCNC(=O)[C@@H]3CCCO3)nc(N)c2cc1OC | -14% [at 25.6 µM] | –
37 | O=C(c1ccccc1)c1cc(F)c(N2CCOCC2)cc1Cl | – | 11200 nM (active)
38 | Cn1cccc1/C=N/NC(=O)c1sc2ccccc2c1Cl | – | 891 nM (active)
39 | C=CCn1cc(/C=N\NC(=O)c2cc3c(ccc4ccccc43)o2)c2ccccc21 | – | 1000 nM (active)
40 | O=c1c2ccccc2ncn1CCCSc1ccccc1 | – | 7080 nM (active)
41 | CCN(CC)c1ccc(NC(=O)c2cccnc2)c(C)c1 | -15.4% | –
42 | Cc1c(N2C(=O)CS/C2=N\N=C\c2ccc(Cl)cc2)c(=O)n(-c2ccccc2)n1C | -14.7% | –
43 | O=C(Nc1cccc([N+](=O)[O-])c1)c1ccc(CSc2ccccc2)cc1 | -21.6% | –
44 | COc1ccc2c(Cc3c4ccccc4cc4ccccc34)cncc2c1O | – | 126 nM (active)
45 | CCOc1ccc(N2C(=O)c3cccnc3C2=O)cc1 | -25.1% | –
46 | COc1cccc(-c2nc(NCc3ccccc3)c3ccccc3n2)c1 | – | 3160 nM (active)
47 | O=P(O)(COc1ccccc1)COc1ccccc1 | -1.64% | –
48 | O=c1c2c(-c3cccs3)csc2[nH]c(=S)n1-c1ccccc1 | – | 12600 nM (active)

Row | SMILES | activity, negative = inhibition | AC50
49 | Cc1cccc(N(NC(=O)C(C)(C)O)C(=O)c2ccccc2)c1 | -6.27% | –
50 | Clc1ccc(-c2nnc(-c3ccccc3)c(N3CCSCC3)n2)cc1 | – | 1120 nM (active)
51 | CCOC(=O)c1ccc2nc(C)c(CCC(C)=O)c(Cl)c2c1 | – | 8910 nM (active)
52 | O=C(Nc1ccc(Cl)cc1Cl)c1cccc(N2C(=O)C=CC2=O)c1 | – | 12600 nM (active)
53 | O=C(NCc1cccnc1)[C@@H]1[C@@H](C(=O)O)[C@H]2CC[C@@H]1O2 | -11% [at 11.4 µM] | –
54 | O=C(/C=C/c1ccc(Cl)cc1)Nc1ccc(N2CCCCC2)cc1 | -7.34% | –
55 | CCCC(=O)Nc1nc2n(n1)C(c1ccccc1)CC(=O)N2 (centres undefined) | 7.91% | –
56 | COc1ccc(CNC(=O)c2csc(Cc3ccc(OC)cc3)n2)cc1 | – | 14100 nM (active)
57 | N/N=C1/CC(=O)NC(=O)N1 | – | 631 nM (active)
58 | S=C(S)NCCN1CCNCC1 | -7.09% [at 11.4 µM] | –
59 | COc1ccc(/C=N/n2c(C)nnc2C)c(OC)c1 | – | 14100 nM (active)
60 | C[C@H]1CC[C@H]2C(=O)N[C@H](Cc3ccccc3)C(=O)N2[C@@H]1c1ccccc1 | -2.57% [at 11.4 µM] | –
61 | COc1nnc(OC)c2ccccc12 | – | 2510 nM (active)
62 | COc1ccc(-n2cccc2C=O)cc1OC | – | 14100 nM (active)
63 | COC(=O)c1cc(C(=O)c2ccc(Cl)cc2Cl)cn1C | – | 2510 nM (active)
64 | O=[N+]([O-])c1nccn1C[C@H](O)CN1CCCCC1 | 4.83% [at 11.4 µM] | –
65 | COc1ccc2c(c1)CCC1C2CC[C@]2(C)[C@H](NCCCCCCN3C(=O)C=CC3=O)CC[C@@H]12 (some centres undefined) | -3.41% | –
66 | Cc1nc2ccccn2c1C(=O)N/N=C/c1ccccc1[N+](=O)[O-] | – | 15800 nM (active)
67 | Cc1ccc(Nc2nnc(-c3ccc4c(c3)OCO4)o2)c(C)c1 | – | 2510 nM (active)
68 | COc1ccc(S(=O)(=O)N2CCc3ccccc3C2)cc1OC | -29.1% | –
69 | O=C1C2=CC[C@H]3C(=O)N(c4cccc(Oc5ccccc5)c4)C(=O)[C@@H]3[C@@H]2[C@H](O)[C@@H]2O[C@H]12 | -1.58% [at 11.4 µM] | –
70 | CC(Sc1nnc(C(C)N(C)C)n1-c1ccc(Cl)cc1)C(=O)Nc1ccc2c(c1)OCO2 (centres undefined) | – | 17800 nM (active)
71 | COc1ccccc1-c1nnc(NC(C)=O)s1 | – | 1260 nM (active)
72 | O=C(NCC(c1cccnc1)N1CCOCC1)Nc1ccccc1 (centres undefined) | -22.3% | –

Row | SMILES | activity, negative = inhibition | AC50
73 | CCOC(=O)c1ccc(N)cc1 | – | 2000 nM (active)
74 | COc1ccc2ccccc2c1/C=C\C(=O)c1ccccc1 | – | 3160 nM (active)
75 | CN(C(=O)c1ccncc1)c1ccccc1 | -13.8% [at 11.4 µM] | –
76 | O=C(O)CCC(=O)c1ccc(Cl)cc1 | -17.8% [at 11.4 µM] | –
77 | O=C(c1ccco1)N1CCC2(CC1)CCN(C(c1ccccc1)c1ccccc1)CC2 | -6.96% | –
78 | Fc1ccccc1OCCCCSc1ncccn1 | – | 14100 nM (active)
79 | CCN(CC)C(=O)COc1ccc(S(=O)(=O)N2CCOCC2)cc1 | 2.65% | –
80 | COc1ccc(OC)c2[nH]c(=O)c(CCNC(=O)c3ccc(S(=O)(=O)N4CCCC4)cc3)cc12 | -27.7% | –
81 | CC1CCCN(CC(O)COCC2COc3ccccc3O2)C1 (centres undefined) | -7.91% | –
82 | Nc1ccn([C@@H]2O[C@H](COC(=O)C34CC5CC(CC(C5)C3)C4)[C@@H](O)[C@@H]2O)c(=O)n1 | -18.7% [at 2.29 µM] | –
83 | CCn1cc(C(=O)O)c(=O)c2cnc(N3CCNCC3)nc21 | -8.44% [at 25.6 µM] | –
84 | COc1ccc2nc(NC(C)=O)sc2c1 | – | 3550 nM (active)
85 | CCN(CC)[C@@H](C)CN1c2ccccc2Sc2ccccc21 | – | 501 nM (active)
86 | COc1ccc(NC(=O)N2CCCC3(CCN(C(=O)c4ccco4)CC3)C2)cc1 | -10.2% | –
87 | N[C@@H](C(=O)O)c1ccc(O)c(C(=O)O)c1 | -18.9% | –
88 | COc1ccc(OCC(=O)NNC(=O)c2ccc(-c3ccccc3)cc2)cc1 | -1.81% | –
89 | N#Cc1ccc(-c2ccccc2)nc1SCC(=O)c1cccc(Cl)c1 | – | 2000 nM (active)
90 | CCOc1ccc2nc3cc(N=Nc4ccc(N)nc4N)ccc3c(N)c2c1 | – | 794 nM (active)
91 | COc1ccc(O[C@H]2C=C[C@@H](c3ccccc3)O[C@H]2CO/N=C(/C)CCC(=O)OC[C@@H]2O[C@H](c3ccccc3)C=C[C@@H]2Oc2ccc(OC)cc2)cc1 | -1.91% [at 11.4 µM] | –
92 | CCCc1nnc(SCC(=O)N2C(C)CCCC2C)n1CCCOC (centres undefined) | 3.47% | –
93 | CC(C)(C)c1ccc(COC(=O)CNC(=O)CNC(=O)Cc2ccccc2)cc1 | -5.5% | –
94 | C[C@@H](C(=O)Nc1ccc2ccccc2c1)[C@H]1C[C@]1(C)[C@H](NC(=O)Oc1ccc(F)cc1)c1ccccc1 | -20.8% | –
